The list is not random: actives were taken first. Their share in the collection is about 6%.
DRD3 agonist: D3 dopamine receptor (human) agonism; P35462; D3R DiscoveRx beta-arrestin cells, luminescence, 90 min; max activation, %; hit rate 0.58% among 410,000; in the data active = max activation above about 30%
Target sequence (P35462 whole entry, looked up): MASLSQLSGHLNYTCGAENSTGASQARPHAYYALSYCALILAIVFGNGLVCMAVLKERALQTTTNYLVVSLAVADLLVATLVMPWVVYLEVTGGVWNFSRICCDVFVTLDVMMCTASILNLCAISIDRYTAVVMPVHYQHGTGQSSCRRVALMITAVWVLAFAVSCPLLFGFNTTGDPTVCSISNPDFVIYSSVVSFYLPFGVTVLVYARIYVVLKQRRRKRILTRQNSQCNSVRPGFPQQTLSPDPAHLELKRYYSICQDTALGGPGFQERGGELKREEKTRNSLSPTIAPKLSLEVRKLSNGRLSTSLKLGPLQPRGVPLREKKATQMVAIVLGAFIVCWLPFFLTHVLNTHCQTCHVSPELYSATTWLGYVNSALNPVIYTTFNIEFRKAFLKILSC
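Agonist-mode cell screen: cells plated at 1500/well and incubated overnight at 37 °C, then exposed to library compounds for 90 min at 37 °C. Detection reagent was added for 30–60 min at room temperature, and luminescence was read.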
D1 PAM: enhances dopamine response at the human D1 receptor; P21728; HEK293 TREx D1 cells, calcium flux, dopamine EC20 potentiation; potentiation, % at 10 µM; hit rate 0.036% among 360,000; AID 504651; in the data active = potentiation above about 30%
D1 agonist: activates the human D1 dopamine receptor; P21728; HEK293 T-REx D1 cells, calcium flux, agonist mode; activation, % at 2 µM; hit rate 1% among 360,000; AID 504660; in the data active = activation above about 30%
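Agonism was scored from calcium flux recorded over 180 s (1 read/s) after pintool compound addition, following a 10-cycle baseline. Cells were inducible force-coupled HEK293 TREx D1, plated overnight at 30 C and loaded with no-wash calcium dye.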
Chronic BCR inh: chronic active BCR signaling inhibition | ABC-DLBCL IkBa-CBG/CBR reporter, luminescence ratio, 4 h | hit rate 0.05% among 340,000 | Potency, µM (titrated, usually from 46.1 µM), hits mostly inhibitors; active = well fitted inhibition curve with a large enough effect in the signal ratio, with a control signal flat, not every such curve was filed as active; inconclusive = small, poorly fitted or top-dose-only effect, or effect the other way, or a change in a side signal; the % refers to the signal ratio
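TMD8 ABC-DLBCL cells carrying doxycycline-inducible green luciferase fused to IkappaBalpha plus unfused red luciferase were exposed to compounds (up to 46 uM) for 4 hrs at 37C. Activity came from the overlap-corrected green/red luminescence ratio.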
D1 antagonist: human D1 dopamine receptor antagonism. HEK293 TREx D1 cells, calcium flux, dopamine EC80; hits give low values. activity change, negative = inhibition, % at 10 µM. hit rate 3.2% among 360,000; in the data active = activity change below about -30%
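Compound effects on dopamine-evoked calcium signalling were measured in tetracycline-induced HEK293 Trex D1 cells. Dopamine at EC80 followed a 180 s compound pre-read, and fluorescence was tracked kinetically for 180 s more.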
D3 antag: blocks the human D3 dopamine receptor. max response, negative = inhibition, %. hit rate 2.5% among 360,000. D3R cells, DiscoveRx beta-arrestin luminescence, antagonist mode; hits give low values. AID 652054; in the data active = max response below about -50%; inconclusive = no clear call, values can overlap the other calls
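Cells expressing the human receptor were seeded at 1500 cells/well, incubated overnight at 37 degrees C in 5% CO2, then exposed to library compounds with dopamine controls for 90 minutes at 37 degrees C before luminescent detection.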
A number is an active result; . = inactive; ? = inconclusive; / = not tested or not shown.

SMILES	DRD3 agonist	D1 PAM	D1 agonist	Chronic BCR inh	D1 antagonist	D3 antag
CN(Cc1cccs1)C(=O)c1cc(S(=O)(=O)N2CCOCC2)ccc1N1CCCC1	.	.	.	.	-31	.
CCOC(=O)c1cc(-c2ccccc2)n(CCC(=O)NC2CCCCC2)c1C	.	.	.	?	.	/
O=C(Nc1cccc(C(=O)OCc2cc(=O)n3nc(C4CC4)sc3n2)c1)c1ccccc1	.	.	.	/	.	/
CCc1ccc(NC(=O)Cn2c(=O)nc(-c3ccccc3F)c3cc(Cl)ccc32)cc1	.	.	.	/	.	/
O=C(CNC1CCCCC1)Nc1ccc(S(=O)(=O)N2CCCCC2)cc1	.	42.8	152.6	.	.	.
CCOC(=O)N1CCC(NC(=O)c2ccc(Cl)cc2)CC1	.	.	.	.	.	.
O=S(=O)(c1cccc(C(F)(F)F)c1)N1CCC(Oc2ccc(-n3cnnn3)cc2)CC1	.	.	.	/	.	/
COC(=O)CN1C(c2ccccc2)=Nc2ccc(Cl)cc2C1c1ccccc1 (stereo not given)	.	.	.	?	.	-56
Cc1cc(C)c2c(=O)n(CC(=O)NCCCN3CCOCC3)sc2n1	.	.	.	?	.	.
COc1ccc(CNC(=O)CCc2c(C)nc3c4cccnc4nn3c2C)cc1	.	.	.	/	.	/
COc1ccc(NC(=O)CSc2nc(N)c(C#N)cc2C#N)cc1	.	.	.	.	.	.
C/C(=N\NC(=O)CNc1cccc(C(F)(F)F)c1)c1cccs1	.	.	.	?	.	.
C=CCOc1ccc(C2C(C(=O)c3ccco3)=C(O)C(=O)N2c2nnc(C)s2)cc1 (stereo not given)	.	.	56.7	?	.	.
Cc1ccccc1OC(=O)CSc1nnc(-c2cccs2)o1	.	.	.	/	.	/
COc1ccc(OC)c(CN2C(=O)c3ccccc3C2c2nnnn2-c2c(C)cccc2C)c1 (stereo not given)	.	/	/	/	/	.
CCOC(=O)C1CC2=C(CCCC2=O)N(Cc2ccccc2)C1=O (stereo not given)	.	/	/	/	/	.
O=C(Nc1ccccc1C(F)(F)F)N1CCC2(CC1)Oc1ccccc1C(=O)N2Cc1ccccc1F	.	.	.	/	.	/
Oc1cccc2ccc(/C=C/c3c(F)cccc3Cl)nc12	.	.	.	?	.	?
Cc1cc(C)c(S(=O)(=O)c2cccc(Cl)c2)c(Cl)n1	.	.	.	.	.	.
CC(C(=O)NCc1ccccc1Cl)n1ccc2cc(S(=O)(=O)N3CCCCC3)ccc21 (stereo not given)	.	.	.	/	.	/
CN(NC(=O)C(C)(C)C)c1nc(-c2ccccc2)nnc1C(F)(F)F	.	.	.	.	.	.
O=C(CN1CCCC1)N1c2ccccc2Sc2ccccc21	.	.	.	.	.	.
Cc1ccc(-c2nnc(COC(=O)c3ccco3)o2)cc1	.	.	.	.	.	-95.4
CCOc1ccc(NCc2nnc(SCc3ccccc3Cl)n2-c2ccccc2)cc1	.	.	.	?	.	.
CCOc1ccccc1NC(=O)COn1nnc2ccc(Cl)cc21	.	.	30.5	?	.	.
SMILES	DRD3 agonist	D1 PAM	D1 agonist	Chronic BCR inh	D1 antagonist	D3 antag
CCCN(CCC)CC(O)Cn1cc(/C=C/C(=O)c2ccc(OCC)cc2)c2ccccc21 (stereo not given)	.	.	69	/	-32	/
CN(Cc1ccccc1)S(=O)(=O)c1ccc(OCC(=O)N2CCOCC2)cc1	.	.	.	.	-32.0	.
Cc1ccccc1OCC(=O)OCc1cc(=O)n2nc(C3CC3)sc2n1	.	.	.	/	.	/
CCOc1ccc(-n2cc(-c3ccccc3)c3c(=O)[nH]cnc32)cc1	.	.	.	.	-67.6	.
CNS(=O)(=O)c1cc(-c2nnc(Nc3ccc(NC(C)=O)cc3)c3ccccc23)ccc1C	.	.	.	?	.	.
CCOc1ccc(CC(=O)C2C(=O)CCCC2=O)cc1OCC	.	.	.	.	-42	.
COc1ccccc1NC(=O)Nc1ccc2c(c1)CCC2	.	38	.	?	.	.
Cc1c(O)ccc(-c2[nH]ncc2-c2nc3ccccc3s2)c1O	.	.	.	?	-43	.
N#Cc1cc(-c2ccc(Cl)cc2)cn(Cc2c(Cl)cccc2Cl)c1=O	.	/	/	.	/	-50
OCc1cccc(-c2csc(C(O)(c3ccccc3)C(F)(F)F)n2)c1 (stereo not given)	.	/	/	/	/	.
O=C(CN1CCN(c2ccccc2O)CC1)Nc1ccccc1C(=O)NCCc1ccccc1	.	.	.	.	-41.0	.
C/C(=N\Nc1ccc(C#N)cc1[N+](=O)[O-])c1ccc(O)cc1	.	.	.	.	-43	.
Brc1cccc(OCCN2CCc3ccccc3C2)c1	.	.	.	.	.	-73
Cc1cc2c(s1)c1cnn(Cc3c(F)c(F)c(C)c(F)c3F)c(=O)c1n2C	/	.	.	/	.	/
O=C(N/N=C/c1c[nH]c2ccccc12)c1ccccc1	.	.	.	?	.	.
CN(C)c1ccc(/C=C/C(=O)c2c(O)c3ccccc3oc2=O)cc1	.	.	156	?	.	.
CC(COc1ccccc1)N1CCC(CO)(CCc2ccccc2)CC1 (stereo not given)	.	.	35.1	?	.	-62.0
C=C1C(=O)[C@@]23[C@H](O)C[C@@H]4C(C)(C)CC[C@H](O)[C@@]4(C)[C@@H]2CC[C@@H]1[C@H]3O	.	.	.	?	.	-57
CCOC(=O)N1CCC(N2CCN(S(=O)(=O)c3ccc(OC)cc3)CC2)CC1	.	.	.	.	-36	.
CSc1nncc(/C(C)=N\Nc2ccccc2)n1	.	.	.	?	-37	.
Cc1ccc(CN(Cc2ccco2)C(=O)c2cccc(C)c2)cc1	.	.	.	/	.	/
CCOc1ccc(S(=O)(=O)N2CCN(c3c(C)cccc3C)CC2)c2ccccc12	.	.	.	/	.	/
COc1c(Cl)cc(C(=O)Nc2ccccc2-c2ccccc2)cc1Cl	.	.	.	?	-31.4	.
Nc1nonc1-n1nnc(C(=O)N/N=C/c2ccncc2)c1CSc1ccccc1	.	.	.	?	-47	.
CCCSc1ncc(Cl)c(C(=O)Nc2ccc(OC)cc2OC)n1	.	.	.	/	.	/
Cc1cccc(NC(=O)Cn2c(=O)n(Cc3ccccc3)c(=O)c3oc4ccccc4c32)c1C	.	.	.	/	.	/

Bioassay records as filed in PubChem.
